Results taken from PubChem BioAssay (NCI).
This is part of a sample that, as a whole, favours compounds with a hit. Of some 83,000 tested, about 20% had one in any assay.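 Step 1: grow cells in 96-well plates. Step 2: add test compound at a single concentration. Step 3: incubate 48 h. Step 4: record percent growth.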 Unmarked numbers belong to inactive results. The source made the active and inactive calls. How the source made its calls: active means growth percent below 10; inactive means the rest.

Experiments:
Assay in all cases: NCI-60 one-dose screen, 48 h (100 = growth as untreated, 0 = no growth, -100 = all killed)
Details in all cases: 10 µM
DU-145 prostate = test system: DU-145 prostate
MALME-3M melanoma = test system: MALME-3M melanoma
MDA-MB-231 breast = test system: MDA-MB-231 breast
RXF 393 renal = test system: RXF 393 renal
SF-268 CNS = test system: SF-268 CNS
SF-295 CNS = test system: SF-295 CNS
SF-539 CNS = test system: SF-539 CNS
UACC-257 melanoma = test system: UACC-257 melanoma
M14 melanoma = test system: M14 melanoma
HCT-15 colon = test system: HCT-15 colon
HT29 colon = test system: HT29 colon
SNB-75 CNS = test system: SNB-75 CNS
SNB-19 CNS = test system: SNB-19 CNS
U251 CNS = test system: U251 CNS
PC-3 prostate = test system: PC-3 prostate
SK-MEL-5 melanoma = test system: SK-MEL-5 melanoma
UACC-62 melanoma = test system: UACC-62 melanoma
LOX IMVI melanoma = test system: LOX IMVI melanoma
SK-MEL-28 melanoma = test system: SK-MEL-28 melanoma

Structure (SMILES)	growth (DU-145 prostate)	growth (MALME-3M melanoma)	growth (MDA-MB-231 breast)	growth (RXF 393 renal)	growth (SF-268 CNS)	growth (SF-295 CNS)	growth (SF-539 CNS)	growth (UACC-257 melanoma)	growth (M14 melanoma)	growth (HCT-15 colon)	growth (HT29 colon)	growth (SNB-75 CNS)	growth (SNB-19 CNS)	growth (U251 CNS)	growth (PC-3 prostate)	growth (SK-MEL-5 melanoma)	growth (UACC-62 melanoma)	growth (LOX IMVI melanoma)	growth (SK-MEL-28 melanoma)
CC(=O)[C@@]12O[C@](C)(c3ccccc3)O[C@@H]1CC1C3CCC4=CC(=O)CC[C@]4(C)C3CC[C@@]12C (stereo partly drawn)	97.1%	85.2%	94.4%	88.9%	77.4%	44.4%	91.6%	73.2%	87%	71%	69.6%	79.5%	85.3%	72.3%	31.1%	55.1%	63%	72.3%	99%
Cc1cc(C(C#N)c2ccc(Cl)cc2)c(Cl)cc1NC(=O)c1cc(I)cc(I)c1O (stereo not drawn)	72.7%	58.1%	46.6%	48.9%	33.7%	-20.9% (active)	31.5%	71.3%	32.3%	28.8%	58%	112%	39.3%	40.4%	13.8%	13.1%	11.5%	75.1%	63.5%
CCCCCC(=O)O[C@]1(C(C)=O)CCC2C3CCC4=CC(=O)CC[C@]4(C)C3CC[C@@]21C (stereo partly drawn)	55.4%	62.1%	29.1%	53.2%	43.6%	13.1%	74.8%	14%	23.8%	26.2%	16.6%	46.3%	43.7%	23.9%	6.12% (active)	-1.8% (active)	18.5%	10.4%	49.4%
CCCCc1oc2ccccc2c1C(=O)c1cc(I)c(OCCN(CC)CC)c(I)c1	34.1%	-72.6% (active)	-79.8% (active)	-70.3% (active)	30.8%	-66.7% (active)	-19% (active)	-61% (active)	-75.3% (active)	-50.5% (active)	-61.2% (active)	12.5%	-60.6% (active)	-86.3% (active)	-8.07% (active)	-100% (active)	-86.8% (active)	-88.7% (active)	-87.8% (active)
CC1/C=C/C=C/C=C/C=C/C=C/C=C/C=C/C(O[C@@H]2O[C@H](C)[C@H](O)[C@@H](O)[C@@H]2N)CC(O)C(C(=O)O)C(O)CC(=O)CC(O)CC(O)CC(O)CC(=O)CCCC(=O)CC(=O)OC1C(C)CC(C)C(O)CC(=O)c1ccc(N)cc1 (stereo partly drawn)	-98.7% (active)	-92.5% (active)	-94.8% (active)	-90.9% (active)	-95.8% (active)	-95.3% (active)	-71.4% (active)	-99.7% (active)	-88.7% (active)	-95.5% (active)	-76.7% (active)	-96.6% (active)	-99% (active)	-100% (active)	-95.7% (active)	-99% (active)	-98.7% (active)	-96.9% (active)	-94.3% (active)
Cc1nc2n(c(=O)c1CCN1CCC(c3noc4cc(F)ccc34)CC1)CCC[C@@H]2O	105%	89.6%	90.5%	108%	102%	87%	98.5%	96.2%	104%	93.8%	95.2%	87.1%	102%	93.7%	91.3%	100%	98.2%	97.4%	97.9%
CCC1NC(=O)c2cc(S(N)(=O)=O)c(Cl)cc2N1 (stereo not drawn)	124%	118%	109%	115%	115%	93%	115%	104%	110%	109%	109%	105%	105%	96.3%	93.6%	104%	103%	99.9%	121%
CO[C@H]1CC(O[C@@H]2/C(C)=C/C[C@@H]3C[C@@H](C[C@]4(C=C[C@H](C)[C@@H](C5CCCCC5)O4)O3)OC(=O)[C@@H]3C=C(C)[C@@H](O)[C@H]4OC/C(=C\C=C\[C@@H]2C)[C@]43O)O[C@@H](C)C1O[C@H]1C[C@H](OC)[C@@H](O)[C@H](C)O1 (stereo partly drawn)	-98.4% (active)	-68.1% (active)	-81.1% (active)	-95.5% (active)	-81.5% (active)	-84.6% (active)	-72.3% (active)	-84% (active)	-88% (active)	-79.2% (active)	-71.9% (active)	-66.8% (active)	-5.35% (active)	-91.2% (active)	-59.6% (active)	-97.8% (active)	-78.1% (active)	-97.3% (active)	-64.6% (active)
CCc1c2c(nc3ccc(OC(=O)N4CCC(N5CCCCC5)CC4)cc13)-c1cc3c(c(=O)n1C2)COC(=O)[C@]3(O)CC	-5.72% (active)	36.2%	102%	37.7%	12.5%	-24.5% (active)	-22.1% (active)	57.6%	2.35% (active)	53.1%	28.8%	-5.06% (active)	26%	13.6%	40.9%	-11.9% (active)	17.9%	4.61% (active)	67%
C[C@]12CCC3c4ccc(O)cc4C[C@@H](CCCCCCCCCS(=O)CCCC(F)(F)C(F)(F)F)C3C1CC[C@@H]2O (stereo partly drawn)	103%	103%	79.5%	87.5%	97.1%	42.8%	86.4%	91.5%	100%	71.6%	72.1%	64.4%	89.8%	68.3%	52.5%	76%	83.3%	90.1%	97.1%
O=c1[nH]c(=O)n(C2C[C@H](O)[C@@H](CO)O2)cc1C(F)(F)F (stereo partly drawn)	123%	107%	107%	116%	114%	92.5%	112%	107%	108%	107%	103%	94.3%	119%	102%	91.9%	106%	108%	103%	120%
CN1CCN(c2cc3c(cc2F)c(=O)c(C(=O)O)cn3-c2ccc(F)cc2)CC1	118%	96.3%	109%	116%	93.2%	99.8%	99.7%	105%	93%	99.2%	91.2%	55.2%	98.2%	106%	90.4%	95.5%	90.2%	84.7%	105%
CCCc1nc(C(C)(C)O)c(C(=O)O)n1Cc1ccc(-c2ccccc2-c2nn[nH]n2)cc1	120%	102%	109%	117%	101%	95.3%	103%	103%	109%	101%	93.6%	66.9%	102%	103%	95.9%	110%	94.5%	94.7%	108%
COc1ccc(CCN2CCC(Nc3nc4ccccc4n3Cc3ccc(F)cc3)CC2)cc1	46.4%	-79.5% (active)	-31.5% (active)	-67.8% (active)	27.7%	-85.7% (active)	-81% (active)	-81.7% (active)	-99.4% (active)	-23% (active)	-53.6% (active)	-29.9% (active)	40.6%	-70.9% (active)	29.4%	-100% (active)	-85.6% (active)	-87.9% (active)	-76.7% (active)
Cc1cc(CC(C)CC(C)(C)C)n(O)c(=O)c1 (stereo not drawn) (tested in a mixture with another compound)	19.5%	8.49% (active)	38.3%	42.1%	14.4%	6.87% (active)	6.73% (active)	-1.79% (active)	-35.9% (active)	23.8%	53.2%	16.7%	26%	17.8%	33.9%	-1.17% (active)	-8.65% (active)	7.96% (active)	
C[N+]1(CCCCC[N+]2(C)CCCC2)CCCC1	93.2%	90%	89.5%	122%	97.1%	123%	93.7%	102%	98.5%	103%	102%	110%	96.8%	108%	86.3%	103%	102%	105%	105%
